Measured values as given in PubChem BioAssay (NCI).
The panel holds about 79,000 compounds, 15% with a hit somewhere; the sample as a whole holds those more often. Unmarked numbers belong to inactive results. Calls of active or inactive are those of the source. Rule as the data show it: active = growth inhibition above about 70%; inactive = the rest. *1 amine or outer side, *2 acyl side, *3 side chain or, on linkers, in order; H or OH if unused. Where a SMILES comes first, the peptide text is derived from it. Bridges are numbered along the chain shown (N, C = ends). [ ]: non-standard residue; d: D form. The star is where a group is joined. ξ: configuration not given here. ξOrn(4,5-diOH) = O=C(C(CC(O)C(O)N[*:3])N[*:1])[*:2]; ξhTyr(βξ-OH,γξ-OH) = NC(C(=O)O)C(O)C(O)c1ccc(O)cc1; ξPro(3ξ-OH,4ξ-Me) = CC1CNC(C(=O)O)C1O; X1 = CCCCC/C=C/C/C=C\CCCCCCCC(=O)*; Hyp = O=C(O)[CH]1C[CH](O)CN1

Columns and labels:
[1] = NCI Yeast Anticancer Drug Screen. Data for the rad50 strain (AID 155);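 also: 0% = growth of vehicle-only cultures of the same strain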; settings: S. cerevisiae rad50 strain growth inhibition, active compounds read high
In short: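 A DNA repair-deficient yeast mutant serves as the test organism; compound-induced growth inhibition is calculated against vehicle-treated cells.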

[2] = NCI Yeast Anticancer Drug Screen. Data for the mec2-1 strain (AID 157); settings: S. cerevisiae mec2-1 strain, active compounds read high
In short: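 Mutant yeast (mec2-1) grown with compound; growth inhibition relative to vehicle control reported.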

[3] = NCI Yeast Anticancer Drug Screen. Data for the sgs1 mgt1 strain (AID 161);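 also: 0% = growth of cultures given vehicle only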; settings: S. cerevisiae sgs1 mgt1 strain, active compounds read high
In short: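 This yeast growth screen uses a strain with defined DNA-repair lesions; compound-treated growth is compared with vehicle-treated growth.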

[4] = NCI Yeast Anticancer Drug Screen. Data for the cln2 rad14 strain (AID 165);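 also: 0% = growth equal to vehicle treated cultures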; settings: S. cerevisiae cln2 rad14 strain, active compounds read high
In short: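 Readout is yeast growth inhibition versus vehicle-treated controls, using a strain with cln2 and rad14 alterations exposed to compound.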

[5] = NCI Yeast Anticancer Drug Screen. Data for the bub3 strain (AID 167); settings: S. cerevisiae bub3 mutant strain, active compounds read high
In short: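 Inhibition values come from growth of compound-treated mutant yeast normalised to vehicle-treated controls.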

[6] = NCI Yeast Anticancer Drug Screen. Data for the mlh1 rad18 strain (AID 175); settings: S. cerevisiae mlh1 rad18 strain growth inhibition, active compounds read high
In short: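 Genetically defined yeast (DNA repair-deficient) exposed to compounds; growth inhibition determined relative to vehicle.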

[7] = at 5.0 µM (retest, dose inferred, filed as 0.5)
[8] = at 50.0 µM (retest, dose inferred, filed as 5.0)

Row | Structure (SMILES) | growth inhibition [1, 7] | growth inhibition [1, 8] | growth inhibition ([1]; at 50.0 µM) | growth inhibition [2, 7] | growth inhibition [2, 8] | growth inhibition ([2]; at 50.0 µM) | growth inhibition [3, 7] | growth inhibition [3, 8] | growth inhibition ([3]; at 50.0 µM) | growth inhibition [4, 7] | growth inhibition [4, 8] | growth inhibition ([4]; at 50.0 µM) | growth inhibition [5, 7] | growth inhibition [5, 8] | growth inhibition ([5]; at 50.0 µM) | growth inhibition [6, 7] | growth inhibition [6, 8] | growth inhibition ([6]; at 50.0 µM)
1 | O=C1C=CC(=Nc2ccc(O)c3ncccc23)c2cccnc21 | 34% | 92% (active) | 94% (active) | 11% | 96% (active) | 95% (active) | 29% | 96% (active) | 95.2% (active) | -1% | 95% (active) | 86.7% (active) | 17% | 94% (active) | 95.6% (active) | 50% | 95% (active) | 92.4% (active)
2 | O=C(O)/C=C/C(=O)Nc1cccc2c1C(=O)c1ccccc1-2 | 18% | 89% (active) | 92.3% (active) | -18% | 93% (active) | 97.9% (active) | 35% | 95% (active) | 97.3% (active) | 8% | 96% (active) | 89.7% (active) | 17% | 93% (active) | 95.9% (active) | 34% | 97% (active) | 96.1% (active)
3 | Cc1cc2c(C(C)C)c(O)c(O)c3coc(/c1=c1/c(C)cc4c(C(C)C)c(=O)c(=O)c5coc1c45)c32 | -1% | 97% (active) | 98.9% (active) | 23% | 99% (active) | 99.2% (active) | 25% | 99% (active) | 99% (active) | -25% | 98% (active) | 98.8% (active) | -3% | 97% (active) | 98.5% (active) | 29% | 98% (active) | 99.2% (active)
4 | CCCCC/C=C/C/C=C\CCCCCCCC(=O)NC1CC(O)C(O)NC(=O)C2C(O)C(C)CN2C(=O)C(C(C)O)NC(=O)C(C(O)C(O)c2ccc(O)cc2)NC(=O)C2CC(O)CN2C(=O)C(C(C)O)NC1=O (stereo not drawn) (X1-[ξOrn(4,5-diOH)]T[Hyp][ξhTyr(βξ-OH,γξ-OH)]T[ξPro(3ξ-OH,4ξ-Me)]; lactam 1-C; configuration not given here) | 3% | 93% (active) | 89% (active) | 51% | 98% (active) | 90.8% (active) | 51% | 93% (active) | 90.3% (active) | 9% | 95% (active) | 83.8% (active) | 11% | 97% (active) | 89.9% (active) | 40% | 96% (active) | 88.6% (active)
5 | CC12CCC(C(Br)(Br)C1=O)C2(C)C (configuration not stated) | 29% | 60% | 40.6% | 17% | 46% | 59.4% | 26% | 56% | 72.1% (active) | 22% | 41% | 30.5% | 18% | 74% (active) | 86.8% (active) | 16% | 68% | 88.7% (active)
6 | C/C(=N\Nc1n[nH]c(=S)n1N)c1c(O)cc(C)oc1=O | -28% | 13% | -23% | 3% | 12% | 12.1% | -1% | 4% | 18.9% | -2% | 9% | -21% | 2% | 3% | 14.1% | -2% | 2% | 16.5%
7 | O=c1c2c(F)c(F)c(F)c(F)c2sc2nccn12 | 15% | 100% (active) | 89% (active) | 40% | 100% (active) | 91.2% (active) | 2% | 99% (active) | 84.8% (active) | 5% | 99% (active) | 90.2% (active) | 27% | 100% (active) | 89.5% (active) | 46% | 99% (active) | 86.8% (active)
8 | Cc1cccc2c(CC(=O)O)cccc12 | -5% | 78% (active) | 78.7% (active) | 7% | 82% (active) | 77.7% (active) | 1% | 81% (active) | 52.5% | 19% | 61% | 71.8% (active) | -1% | 95% (active) | 75% (active) | 4% | 88% (active) | 78.5% (active)
9 | C=C(CN(C)C)C(=O)c1ccccc1C | -2% | 65% | 87.6% (active) | -8% | 88% (active) | 78.7% (active) | 13% | 86% (active) | 85% (active) | -17% | 45% | 65.8% | -11% | 89% (active) | 91.1% (active) | -4% | 97% (active) | 97% (active)
